SSB-PriA inh: K. pneumoniae PriA-SSBct interaction inhibition; AlphaScreen SSBct-PriA binding, biotinylated peptide; inhibition, % at 33 µM; actives 0.6% (n = 430,000); in the data active means inhibition mostly above about 37%, no sharp cut-off; inactive means mostly below about 20%;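 further: plate controls were negative control peptide for no effect and reference peptide for full effect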
3CLpro inhibitor: SARS-CoV 3CLpro protease inhibition. P0C6X7. recombinant SARS-CoV 3CLpro, quenched FRET peptide cleavage. inhibition, % at 6 µM. actives 0.14% (n = 290,000); in the data active means inhibition above about 12%
DUSP3 inh: inhibitors of human VHR1 phosphatase (DUSP3); actives 0.52% (n = 290,000); AID 1654; inhibition, % at 13.3 µM; recombinant VHR phosphatase, pNPP absorbance; P51452; in the data active means inhibition above about 50%
Target sequence (P51452 whole entry, looked up): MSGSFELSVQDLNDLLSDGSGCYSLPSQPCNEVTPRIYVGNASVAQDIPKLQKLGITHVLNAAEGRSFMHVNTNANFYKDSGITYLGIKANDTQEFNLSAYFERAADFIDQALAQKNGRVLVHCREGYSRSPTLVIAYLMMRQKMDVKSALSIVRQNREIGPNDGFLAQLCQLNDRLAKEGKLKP
CCHF vOTU inh-1: CCHFV vOTU protease inhibition; Pep-AMC fluorescence; actives 0.55% (n = 370,000); inhibition, % at 11.5 µM; AID 651958; further: 0% = vehicle wells with enzyme and 100% = no enzyme wells
RecA intein inh: blocks M. tuberculosis RecA intein splicing; inhibition, % (test concentration not listed); cell-free RecA intein splicing, fluorescence; actives 0.75% (n = 290,000); in the data active means inhibition above about 30%;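 further: 0% = vehicle wells and 100% = reference inhibitor control wells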
CCHF vOTU inh-2: confirmation of CCHF virus vOTU protease inhibitors; inhibition, % at 11.5 µM; shares compounds with CCHF vOTU inh-1; Recombinant CCHFV vOTU, Pep-AMC fluorescence; actives 17% (n = 1,900)
Numbers without * were called inactive; ! = not confirmed by another sample. Sampled rows, rich in hits. Any-hit rate of the full collection: about 1.7%. Unless noted, no stated cut-off is given here; in the data, active means inhibition above about 30%; inactive means the rest.

Screening Cc1ccsc1/C=N\Nc1cn[nH]c(=O)c1Cl returned 3CLpro inhibitor 2.7, DUSP3 inh -4.6, CCHF vOTU inh-1 29.7*, RecA intein inh -2.4 and CCHF vOTU inh-2 2.9.
COc1ccc(-c2c(-c3ccccc3)c(C(=O)C(=O)NCCCN(C)C)n3ccc4cc(OC)c(OC)cc4c23)cc1OC was read as SSB-PriA inh 70.2, 3CLpro inhibitor -0.2, DUSP3 inh 6.0, CCHF vOTU inh-1 32.6*, RecA intein inh 8.0 and CCHF vOTU inh-2 -3.6.
For COc1ccc(-c2cccc(C(=O)Nc3ccc(C)cc3)c2)cc1 the results were SSB-PriA inh -9.0, 3CLpro inhibitor 1.9, DUSP3 inh 22.8, CCHF vOTU inh-1 31.2*, RecA intein inh -0.9 and CCHF vOTU inh-2 -3.5.
Screening Cc1cccc(S(=O)(=O)N2CCS[C@H]2c2ccc(Br)cc2)c1 returned SSB-PriA inh -27.0.
For O=C(CNc1cccc2ccccc12)c1ccc([N+](=O)[O-])cc1 the results were SSB-PriA inh 8.7, 3CLpro inhibitor -3.7, DUSP3 inh 14.7, CCHF vOTU inh-1 30.1*, RecA intein inh 5.8 and CCHF vOTU inh-2 -16.6.
Screening CCOC(=O)c1ccccc1NC(=O)CSc1cn(CC(=O)N2CCCC2)c2ccccc12 returned SSB-PriA inh -4.0.
Cc1cccc(S(=O)(=O)NCCC(=O)NC[C@H]2CCCN2c2ccccc2)c1 was read as SSB-PriA inh 19.0.
Screening COc1ccc(CNC(=O)c2ccc(CSCc3cccc(C)c3)o2)cc1 returned SSB-PriA inh 5.0.
O=C1CCCC/C1=C\Nc1ccc(O)cc1 was read as 3CLpro inhibitor 2.7, DUSP3 inh 9.9, CCHF vOTU inh-1 35.4*, RecA intein inh -62.3 and CCHF vOTU inh-2 2.2.
For Cc1c(C)n(C)c2ccc(C(=O)NCCCN3CCCCC3C)cc12 (stereo not drawn) the results were SSB-PriA inh 5.8, 3CLpro inhibitor -3.1, DUSP3 inh 77.6, CCHF vOTU inh-1 -8.6 and RecA intein inh 0.2.
`Cc1cccc(NS(=O)(=O)c2ccc3[nH]c(=O)cc(C(=O)OC(C)C(=O)Nc4ccc([N+](=O)[O-])cc4)c3c2)c1` (stereo not drawn) gave SSB-PriA inh 6.3, 3CLpro inhibitor 3.4, DUSP3 inh 5.6, CCHF vOTU inh-1 34.4*, RecA intein inh 8.9 and CCHF vOTU inh-2 -9.6.
For Cc1ccc(CNc2nc(C)nc3sc4c(c23)CCC4)cc1 the results were SSB-PriA inh -6.1, 3CLpro inhibitor -2.4, DUSP3 inh 10.5, CCHF vOTU inh-1 -5.5 and RecA intein inh 0.2.
Cc1nn(-c2ccc(F)cc2)c(C)c1NS(=O)(=O)c1ccc(Cl)cc1 was read as SSB-PriA inh 0.6, 3CLpro inhibitor -2.4, DUSP3 inh -21.5, CCHF vOTU inh-1 30.2*, RecA intein inh 10.5 and CCHF vOTU inh-2 -8.9.
COc1ccc(NC(=O)c2ccc(OCC3CCCO3)cc2)cc1Cl (stereo not drawn) was read as SSB-PriA inh -3.0 and CCHF vOTU inh-1 -3.9.
`CC(=O)Nc1ccc(S(=O)(=O)Nc2ccccc2C(=O)N2CCCC2)cc1` gave SSB-PriA inh -9.5, 3CLpro inhibitor -2.7, DUSP3 inh 3.0, CCHF vOTU inh-1 29.7*, RecA intein inh -81.5 and CCHF vOTU inh-2 -6.3.
`Cc1cc(C)nc(OC2CCC(NC(=O)c3snnc3C)CC2)n1` (stereo not drawn) gave SSB-PriA inh 5.0.
Screening CC(=O)Nc1ccc(N2CCCC(C)C2)c([N+](=O)[O-])c1 (stereo not drawn) returned SSB-PriA inh 8.7, 3CLpro inhibitor -0.4, DUSP3 inh 20.8, CCHF vOTU inh-1 -1.9 and RecA intein inh -1.7.
`O=C1C=C(Nc2ccccc2)C(=O)c2ccccc21` gave SSB-PriA inh 0.1, 3CLpro inhibitor 0.8, DUSP3 inh 16.5, CCHF vOTU inh-1 17.5 and RecA intein inh 13.1.
Screening COc1cc(CSc2nnc(-c3cn(C)nc3OC)n2C)cc(OC)c1 returned SSB-PriA inh -11.0.
OC(c1ccc(Cl)c(Cl)c1)c1ncc(-c2ccc(C(F)(F)F)cc2)[nH]1 (stereo not drawn) was read as CCHF vOTU inh-1 35.0* and CCHF vOTU inh-2 -6.2.
Screening O=C1NC(c2cccc3ccccc23)Nc2ccccc21 (stereo not drawn) returned SSB-PriA inh -10.7 and CCHF vOTU inh-1 -12.5.
Screening Oc1ccc(NCc2cccc(OCc3ccc(F)cc3)c2)cc1 returned SSB-PriA inh -1.0, 3CLpro inhibitor -3.1, DUSP3 inh 4.8, CCHF vOTU inh-1 89.0*, RecA intein inh 0.3 and CCHF vOTU inh-2 15.7.
For CCn1c(N)nc2c1c(=O)n(C)c(=O)n2C the results were SSB-PriA inh -13.7, 3CLpro inhibitor -0.9, DUSP3 inh -5.0, CCHF vOTU inh-1 3.7 and RecA intein inh -8.0.
